Data as given in PubChem BioAssay AID1159580 (chemical genetic matrix, 2015).
About 2,000 (36%) of roughly 5,500 compounds were called active. About 18% were inconclusive and are not listed. Cut-off read from the data, not from the text of the source: active = normalized growth mostly below about 0.91 (no sharp cut-off); inconclusive = no clear call, values can overlap the other calls; inactive = mostly above about 0.92. This is one part of the list.

Assay: chemical genetic growth profiling, strain panel (AID 1159580);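 note: tested at 20 µM; growth read once vehicle control cultures reached saturation at 30 °C; 1 = growth at the plate median or of vehicle wells; lower values mean less growth of the strain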
Details: S. cerevisiae deletion strains, growth OD

Measured: normalized growth

CNCCc1ccc(O)c(O)c1
active: locus YDR150W, strain NUM1, hits give low values 0.922
inactive: locus YAL013W, strain DEP1, hits give low values 0.964 | locus YAL040C, strain CLN3, hits give low values 0.991 | locus YCL061C, strain MRC1 (second series), hits give low values 0.956 | locus YDR363W, strain ESC2, hits give low values 1.03 | locus YER002W, strain NOP16, hits give low values 1 | locus YMR263W, strain SAP30, hits give low values 1 | locus YNL128W, strain TEP1, hits give low values 0.996 | locus YNL175C, strain NOP13, hits give low values 1 | locus YNL197C, strain WHI3, hits give low values 1.02 | locus YNL224C, strain SQS1, hits give low values 1 | locus YNL322C, strain KRE1, hits give low values 0.979 | locus YOR083W, strain WHI5 (second series), hits give low values 0.976
